Abeta rescue: A-beta toxicity reversal in yeast; actives 0.063% (n = 410,000); Potency, µM (series often up to 46.1 µM), most hits filed as activators; yeast expressing A-beta42, growth rescue, OD600, 48 h; response scale: 0% DMSO, 100% iron-clioquinol control; further: nearly all actives have a fitted effect of over 55% in size
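Yeast growth medium received pinned compounds, then yeast cells expressing toxic A-beta were added; plates incubated at 30 C for 48 hr. Growth read as absorbance at 600 nm, normalized to DMSO and equimolar FeCl3 plus clioquinol controls.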
FUS suppressor: suppressors of FUS proteinopathy in yeast; S. cerevisiae FUS-expressing, growth rescue, OD600, 24 h; Potency, µM (doses to about 76.6 µM), most hits filed as activators; actives 0.24% (n = 390,000); AID 1347120;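 further: plate controls were DMSO vehicle for no effect and reference control for full effect; nearly all actives have a fitted effect of over 55% in size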
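Absorbance at 600 nm, taken 24hr after compound addition, measured rescue of FUS-yeast growth at 30C. Induction used 2% galactose with seeding at OD 0.005. Controls: CP55940 from 92uM final, DMSO only.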
TDP-43 yeast inh: inhibitors of TDP-43 toxicity in yeast. Potency, µM (titrated, usually from 46.1 µM), without a hit: top-dose growth rescue (activation), most hits filed as activators. TDP-43 expressing yeast growth rescue, BacTiter-Glo, 24 h. AID 652104. actives 1.8% (n = 410,000); further: % of control where 0% means no effect; nearly all actives have a fitted effect of over 50% in size
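In this qHTS, compounds that restore growth of yeast expressing TDP-43 appear as activators. Cells (OD600=0.02, galactose medium, raffinose-pregrown) are incubated with compound 24 hr at 30 deg C and growth is quantified by BacTiter-Glo.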
aSyn yeast inh: inhibitors of alpha-synuclein toxicity in yeast. Yeast expressing alpha-synuclein, growth rescue, BacTiter-Glo, 24 h. Potency, µM (series often up to 46.1 µM), for the others: at the top dose growth rescue (activation), actives largely listed as activators. actives 0.14% (n = 370,000). AID 652106; further: % of control where 0% means no effect; nearly all actives have a fitted effect of over 65% in size
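Rescue of yeast growth: cells expressing toxic alpha-synuclein, induced in galactose at OD600 0.02, incubated with compound 24 h at 30 C. ATP luminescence quantified growth; inhibitors of toxicity appear as activators.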
The depositor's hits bear a star; i = inactive; u = inconclusive; x = not tested or not shown; ! = not active in a repeat; [ ] = another dose, or the depositor's remark. The list is not random: actives were taken first. Their share in the collection is about 2.1%. The call rests on the fitted dose curve; in most records, active means well fitted curve in the direction sought with a large enough effect; inconclusive means small, poorly fitted or top-dose-only effect, or another doubt; inactive means no such curve, though single readings can be large; an effect the other way counts as inactive or inconclusive. Potency means the concentration at half of the fitted maximal effect.

SMILES | Abeta rescue | FUS suppressor | TDP-43 yeast inh | aSyn yeast inh
COC(=O)c1cc(C)sc1NC(=O)CCc1ccccc1 | i | i | 11µM* | 3%
COc1ccc(CN2C(=O)c3cccnc3C2=O)cc1S(=O)(=O)N1CC(C)CC(C)C1 (stereo unspecified) | i | i | 16% | -15%
CC(=O)c1ccc(C(=O)N(Cc2cccnc2)c2nc3c(C)c(C)ccc3s2)cc1 | i | u | 22µM* | x
Cc1ccc(NC(=O)CN2C(=O)c3cccnc3Sc3ccccc32)cc1C | i | i | 0% | x
Cc1ccc(OCc2nc(-c3ccccn3)n[nH]2)cc1 | u | i | 13µM* | u
Cc1nc2ccccc2c(C)c1C(=O)c1ccccc1 | i | i | 14µM* | 3%
Cc1cccc(OCCSCc2nc3ccccc3[nH]2)c1 | i | i | 6% | 0%
O=C1CSC(=S)N1c1cccc(Br)c1 | i | i | 14µM* | 1%
Nc1ccc(/C=C/c2cccc3cccnc23)cc1 | x | x | x | 5%
CCO/C=C1/C(=O)N(C)C(=O)c2cc(OC)ccc21 | i | i | 13µM* | 2%
CN(C)CCNc1nc(-c2ccccc2F)c2sccc2n1 | i | i | -10% | -4%
Cn1c(-c2c(N)n(CCCc3ccccc3)c3nc4ccccc4nc23)nc2ccccc21 | i | 32µM* | u | -25%
Cc1cccc(Cn2cc(C(=O)Nc3cc(F)ccc3F)ccc2=O)c1 | u | u | 22µM* | u
Cc1cc(F)ccc1S(=O)(=O)Nc1ncnc2sc3c(c12)CCC3 | i | i | 20µM* | 9%
COC(=O)[C@H](C(C)C)N1Cc2nnn(CC3CCCCC3)c2-c2cc(F)ccc2S1(=O)=O | x | i | x | x
COc1ccccc1N1CCN(C(=O)CCSCc2ccccc2F)CC1 | i | i | 20µM*! | 0%
COc1ccc(/C=C2/C(=O)OCc3cc(OC)c(OC)cc32)cc1 | i | i | 20µM* | 4%
COc1cc(SC)ccc1C(=O)NCCOc1ccc(Cl)cc1 | i | x | 18µM* | 0%
Cc1cc(C)c(OCC(=O)Nc2nc(-c3ccccn3)cs2)c(C)c1 | i | u | -14% | 13µM*
S=C(Nc1cccc2ccccc12)NC1CCCCC1 | 13µM* | i | 4% | 21%
COc1ccc(Nc2ncnc3sc4c(c23)CCCC4)cc1 | i | i | 20µM* | -7%
O=C(CCc1nc2ccccc2[nH]1)N1CCN(C(=O)c2ccco2)CC1 | i | i | 0% | -6%
C#CCN1C(=O)[C@]2(NCCc3c2[nH]c2ccc(OC)cc32)c2ccccc21 | x | i | x | x
CCCC1CCC2(CC1)CCC2OC(=O)Nc1cccc(C(F)(F)F)c1 (stereo unspecified) | x | i | x | x
Cc1ccccc1NC(=O)OC1CC2CC1[C@H]1CCCCN1[C@H]2Cc1ccccc1 (stereo partly specified) | x | i | x | x
SMILES | Abeta rescue | FUS suppressor | TDP-43 yeast inh | aSyn yeast inh
NC(=Nc1nc(-c2ccccn2)cc2ccccc12)c1ccccn1 | u | x | 3.2µM* | u
Cc1ccc2cc(F)c(F)c(F)c2n1 | i | i | u | -1%
COc1ccc(C(=O)CCC(=O)Nc2cc(C)ccc2C)cc1 | i | i | 11µM* | x
COC(=O)[C@]12CCCCC=C1N(CCc1ccc(OC)c(OC)c1)C(=O)[C@H](CC(=O)NCc1cccc(C(F)(F)F)c1)C2 | i | 4.5µM* | 1% | 3%
Cc1ccc(C2=CC(c3ccccc3)n3ncnc3N2)c(C)c1 (stereo unspecified) | u | i | u | 10%
N#CCC[C@@H]1CC[C@]2(CCCN(C(=O)c3ccco3)C2)O1 | x | i | x | x
CN(c1ccccc1C(=O)Nc1cccc([N+](=O)[O-])c1)S(C)(=O)=O | i | i | 10% | 0%
Cc1nn(C)c(C)c1/C=C/C(=O)O | i | i | 17% | 8%
COc1ccc(NC(=O)CSc2nc3sc4c(c3c(=O)n2-c2ccc(OC)cc2)CCN(C)C4)cc1 | i | u | 4% | -1%
NCCCN(Cc1ccccc1)c1ccc(Br)cn1 | x | x | x | -1%
Nn1c(SCC(=O)Nc2ccccc2-c2ccccc2)nnc1-c1n[nH]c2c1CCC2 | x | i | x | x
O=C(CCCn1ccc2cc(S(=O)(=O)N3CCCC3)ccc21)NCc1ccc(Cl)cc1 | i | i | 14% | x
O=C(NC(=S)Nc1ccccc1N1CCCCC1)c1ccc(F)cc1Cl | i | x | 20% | -1%
COc1cc2c(cc1OC)C(c1ccc(Cl)cc1)N(c1ccc(C)c(F)c1)C(=O)C2 (stereo unspecified) | i | u | 35µM* | x
COc1cccc(NC(=O)Nc2ccccc2SC)c1 | i | i | 20µM* | -9%
O=C(Cc1ccccc1)NC1CCCc2c1cnn2-c1ccc(F)cc1F (stereo unspecified) | x | i | x | x
C=CCN1C(=O)[C@@H](CC(=O)NCC2CCCCC2)[C@]2(C(=O)OCC)CCCCC/C=C/12 | x | i | x | x
N/C(=N\OC(=O)c1ccco1)c1ccc(Br)cc1 | i | i | 14µM* | -48%
N#CC(C(=O)c1ccccc1Cl)=C1SCCCS1 | i | i | 35µM* | 10%
S=C(NCCSCc1c(Cl)cccc1Cl)Nc1ccccc1 | i | i | 10µM* | 4%
O=S(=O)(Nc1ccc(N2CCOCC2)cc1)c1cc(Cl)ccc1Cl | i | i | 14µM* | 15%
COc1cccc(Cn2cc(COC(=O)NCC(C)C)nn2)c1 | x | i | x | x
CC(C)=N/N=C1/NC(=O)C(c2ccc(Cl)cc2)S1 (stereo unspecified) | u | x | 20µM* | 2%
COc1ccc(-c2cc(C(=O)OC3CCOC3=O)c3ccccc3n2)cc1 (stereo unspecified) | i | i | 16µM* | -5%
O=C(Cc1ccccc1)N(Cc1cccnc1)c1nc2c(F)cccc2s1 | i | i | u | x
O=C(c1ccncc1)N1CC[C@H]2[C@H](CCCN2Cc2cc(F)cc(F)c2)C1 | x | i | x | x
Cc1cccc(-c2noc(CCCC(=O)Nc3cccnc3)n2)c1 | i | x | 0% | 0%
Cc1cc(C)c(S(=O)(=O)NCc2ccc3c(c2)OCO3)c(C)c1 | i | i | 18µM* | 2%

Compound activity deposited in PubChem BioAssay by National Center for Advancing Translational Sciences (NCATS).
